PubChem BioAssay (NCATS)
Inconclusive results are not listed. Activity calls are given as the source filed them. Unless noted, calls follow the shape of the dose curve; as a rule, active = well fitted curve in the direction sought with a large enough effect; inconclusive = small, poorly fitted or top-dose-only effect, or another doubt; inactive = no such curve, though single readings can be large; an effect the other way counts as inactive or inconclusive.

Key:
[1] = AP1 Signaling Pathway (AID 357; active = well fitted curve in either direction with a large enough effect, not every such curve was filed as active;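 also: ME-180 reporter cells stimulated with EGF at its EC50 level; % is scaled to controls: 0 for no effect and ±100 for the full control effect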); conditions: ME-180 AP-1-bla reporter, EGF-induced, beta-lactamase ratio, 5 h; at 17.2 µM (top of the series) unless noted
Method in brief: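 First, ME-180 AP-1-bla cells were cultured overnight at 37 °C in low-serum Opti-MEM. Next, titrated compounds with EC50 EGF were incubated 5 hours. Finally, CCF4 was added for 2.5 hours and the 460/530 nm ratio recorded.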

[2] = Stat Signaling Pathway (AID 446; active = well fitted curve in either direction with a large enough effect, not every such curve was filed as active;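 also: ME-180 cervical cancer cells given 40 pM IL-6 alongside compound; SIE-controlled beta-lactamase reporter measured as 460/530 nm FRET emission ratio; % is scaled to controls: 0 for no effect and ±100 for the full control effect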)
Method in brief: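 Emission at 460 and 530 nm (excitation 405 nm) reports SIE-controlled beta-lactamase in ME-180 cells. Cells received compound with 40 pM IL-6 for 5 hrs at 37 C; data scaled between 300 pM IL-6 and 125 nM JAK-inhibitor controls.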

[3] = target: Glucocorticoid receptor (Homo sapiens) (UniProt P04150); test: GR-GFP Redistribution (AID 450;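 active = compounds whose dose series gives a full or clear partial fitted curve of increased nuclear translocation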; also: potency is read from the fitted curve at half-maximal effect); conditions: U2OS GR-GFP nuclear translocation, laser cytometry, 2 h
Glucocorticoid receptor (Homo sapiens), sequence (P04150 whole entry, looked up, the tested form may be a part): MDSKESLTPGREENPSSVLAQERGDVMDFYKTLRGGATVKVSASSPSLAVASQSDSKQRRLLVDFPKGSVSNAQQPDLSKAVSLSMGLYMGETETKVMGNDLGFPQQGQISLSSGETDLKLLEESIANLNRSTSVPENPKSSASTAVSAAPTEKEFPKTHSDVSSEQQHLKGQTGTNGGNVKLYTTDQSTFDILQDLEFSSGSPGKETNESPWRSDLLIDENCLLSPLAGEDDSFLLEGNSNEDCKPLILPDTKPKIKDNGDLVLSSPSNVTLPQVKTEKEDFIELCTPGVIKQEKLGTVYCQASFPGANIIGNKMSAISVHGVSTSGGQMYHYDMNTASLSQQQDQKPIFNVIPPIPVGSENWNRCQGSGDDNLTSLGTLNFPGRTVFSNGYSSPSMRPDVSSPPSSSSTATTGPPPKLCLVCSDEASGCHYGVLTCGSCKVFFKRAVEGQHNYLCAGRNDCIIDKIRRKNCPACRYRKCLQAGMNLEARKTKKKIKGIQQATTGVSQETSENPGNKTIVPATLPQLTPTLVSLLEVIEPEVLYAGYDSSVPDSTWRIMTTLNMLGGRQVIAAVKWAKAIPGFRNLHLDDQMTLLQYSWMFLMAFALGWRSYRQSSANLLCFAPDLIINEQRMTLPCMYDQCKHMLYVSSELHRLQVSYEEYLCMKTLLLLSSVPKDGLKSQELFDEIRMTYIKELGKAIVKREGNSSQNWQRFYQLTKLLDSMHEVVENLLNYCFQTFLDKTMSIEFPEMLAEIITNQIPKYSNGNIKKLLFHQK

[4] = target: Cytochrome P450 1A2 (Homo sapiens) (UniProt P05177); test: p450-cyp1a2 (AID 410; calls by dose curve; also: potency is read from the fitted curve at half-maximal effect;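 as to activity change, negative = inhibition: -100% = full effect of reference inhibitor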)
Cytochrome P450 1A2 (Homo sapiens), sequence (P05177 whole entry, looked up): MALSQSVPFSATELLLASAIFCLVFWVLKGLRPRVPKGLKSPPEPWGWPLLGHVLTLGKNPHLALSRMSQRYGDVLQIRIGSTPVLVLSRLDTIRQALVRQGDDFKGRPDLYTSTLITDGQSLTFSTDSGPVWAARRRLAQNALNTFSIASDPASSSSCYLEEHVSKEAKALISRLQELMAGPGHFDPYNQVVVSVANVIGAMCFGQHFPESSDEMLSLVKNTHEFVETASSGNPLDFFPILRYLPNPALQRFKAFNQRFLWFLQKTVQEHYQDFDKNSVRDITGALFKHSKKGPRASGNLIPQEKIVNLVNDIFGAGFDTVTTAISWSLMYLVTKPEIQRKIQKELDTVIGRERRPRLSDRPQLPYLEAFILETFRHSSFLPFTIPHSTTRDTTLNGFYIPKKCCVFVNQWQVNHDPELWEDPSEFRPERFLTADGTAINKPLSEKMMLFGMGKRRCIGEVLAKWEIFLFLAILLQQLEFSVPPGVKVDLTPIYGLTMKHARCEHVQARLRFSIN
Method in brief: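 Read-out is luminescence from luciferin produced by CYP1A2 demethylation of Luciferin-ME (100uM, at Km). Detection reagent stopped the 60 min NADPH-dependent reaction; signals were normalized to 57 uM furafylline.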

[5] = NFAT Signaling Pathway (AID 444; active = well fitted curve in either direction with a large enough effect, not every such curve was filed as active;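 also: carbachol stimulus at about its EC50 of 1 µM final; % is scaled to controls: 0 for no effect and ±100 for the full control effect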); conditions: Jurkat NFAT-bla M1, carbachol, beta-lactamase ratio, 5 h; at 17.2 µM (top of the series) unless noted
Method in brief: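 Jurkat cells with NFAT-driven β-lactamase reporter and co-expressed M1 receptor, stimulated with carbachol (final 1 uM, ~EC50), compound titration, 5 h at 37 °C. CCF4 loaded 1 h at RT; 460/530 nm ratio gave %activity and AC50.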

[6] = target: Mitogen-activated protein kinase 10 (Mus musculus) (UniProt Q61831); test: JNK3 AlphaScreen Assay (AID 530; active = well fitted curve in either direction with a large enough effect, not every such curve was filed as active;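 also: kinase came from lysate of stimulated human HepG2 cells; signal reports phosphorylation of biotinylated GST-cJun 1-79 at Ser73 with 10 µM ATP; % is scaled to controls: 0 for no effect and ±100 for the full control effect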)
Method in brief: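 HepG2 lysate (IL-1b/TNFa pre-activated) + biotin-GST-cJun 1-79 + anti-pSer73 cJun; cpd titration, 15 min RT; ATP 10 uM start; Tris pH 7.6, MgCl2, DTT, vanadate; beads in EDTA buffer; AlphaScreen.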

[7] = target: Guanine nucleotide-binding protein G(i) subunit alpha-1 (Homo sapiens) (UniProt P63096); test: qHTS Assay for Inhibitors of RGS12 GoLoco Motif Activity (Green Fluorophore) (AID 879);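 also: 0% = labeled peptide with Gαi1 and full inhibition = labeled peptide alone without protein; negative values mean loss of peptide binding seen as reduced polarization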
Guanine nucleotide-binding protein G(i) subunit alpha-1 (Homo sapiens), sequence (P63096 whole entry, looked up): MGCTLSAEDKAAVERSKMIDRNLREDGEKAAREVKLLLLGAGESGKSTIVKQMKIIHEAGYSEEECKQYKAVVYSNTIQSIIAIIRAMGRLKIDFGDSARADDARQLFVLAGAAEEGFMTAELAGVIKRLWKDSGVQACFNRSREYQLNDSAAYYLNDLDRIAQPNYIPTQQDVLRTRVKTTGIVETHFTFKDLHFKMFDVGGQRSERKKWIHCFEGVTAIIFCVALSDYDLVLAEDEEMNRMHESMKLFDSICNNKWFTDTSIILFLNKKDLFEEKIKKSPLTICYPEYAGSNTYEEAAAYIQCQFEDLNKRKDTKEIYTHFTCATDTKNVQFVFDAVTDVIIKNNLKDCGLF
Method in brief: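 A drop in FITC polarization marked displacement of the FITC-tagged RGS12 GoLoco peptide (10 nM) from Gαi1 (50 nM). Compounds were incubated 10 min at room temperature in Tris pH 7.5 buffer containing 150 mM NaCl, 0.1 mM GDP and 0.05% NP40; unlabeled peptide titration served as control.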

[8] = target: Cytochrome P450 3A4 (Homo sapiens) (UniProt P08684); test: qHTS Assay for Activators of Cytochrome P450 3A4 (AID 885); also: nearly all actives have a fitted effect of over 65% in size
Cytochrome P450 3A4 (Homo sapiens), sequence (P08684 whole entry, looked up): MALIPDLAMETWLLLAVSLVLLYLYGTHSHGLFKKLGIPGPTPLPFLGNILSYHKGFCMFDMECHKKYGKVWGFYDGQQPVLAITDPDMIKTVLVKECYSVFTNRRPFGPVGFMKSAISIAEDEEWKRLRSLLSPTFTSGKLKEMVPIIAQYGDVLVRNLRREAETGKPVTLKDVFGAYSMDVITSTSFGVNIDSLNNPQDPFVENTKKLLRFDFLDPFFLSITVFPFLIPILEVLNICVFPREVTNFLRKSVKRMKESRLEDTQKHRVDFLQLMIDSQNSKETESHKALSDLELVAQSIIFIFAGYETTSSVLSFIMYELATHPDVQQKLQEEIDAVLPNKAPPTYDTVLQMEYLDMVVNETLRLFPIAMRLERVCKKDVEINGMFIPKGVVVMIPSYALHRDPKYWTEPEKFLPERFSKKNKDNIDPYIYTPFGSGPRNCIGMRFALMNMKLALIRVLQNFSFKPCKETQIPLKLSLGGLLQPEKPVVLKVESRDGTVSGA
Method in brief: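 Activators are scored by enhanced luminescence from CYP3A4 conversion of luciferin-PPXE (25uM, equal to KM) to luciferin, after 60 min at RT with an NADPH-regenerating system.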

[9] = target: Cytochrome P450 2D6 (Homo sapiens) (UniProt P10635); test: qHTS Assay for Inhibitors and Substrates of Cytochrome P450 2D6 (AID 891); also: nearly all actives have a fitted effect of over 60% in size; also: potency is read from the fitted curve at half-maximal effect
Cytochrome P450 2D6 (Homo sapiens), sequence (P10635 whole entry, looked up): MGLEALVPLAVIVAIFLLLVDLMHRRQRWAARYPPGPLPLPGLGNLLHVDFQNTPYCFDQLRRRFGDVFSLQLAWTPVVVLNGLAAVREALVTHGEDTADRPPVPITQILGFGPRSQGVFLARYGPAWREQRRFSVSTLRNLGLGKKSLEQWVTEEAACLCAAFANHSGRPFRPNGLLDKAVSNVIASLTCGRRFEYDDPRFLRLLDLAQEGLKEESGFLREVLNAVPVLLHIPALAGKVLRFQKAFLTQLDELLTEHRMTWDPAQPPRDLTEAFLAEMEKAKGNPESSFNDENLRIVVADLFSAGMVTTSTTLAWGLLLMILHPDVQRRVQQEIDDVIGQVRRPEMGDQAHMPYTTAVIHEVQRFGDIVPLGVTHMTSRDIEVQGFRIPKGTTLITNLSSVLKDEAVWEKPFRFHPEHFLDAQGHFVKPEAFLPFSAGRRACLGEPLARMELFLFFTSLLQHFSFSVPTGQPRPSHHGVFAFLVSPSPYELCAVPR
Method in brief: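 Luminescent read-out of luciferin formed by 5 nM human CYP2D6 demethylating 30 uM Luciferin-ME EGE (Km level) over 60 min at room temperature after NADPH regeneration addition. Data normalized to full inhibition by 1.43 uM quinidine.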

[10] = target: Muscarinic acetylcholine receptor M1 (Rattus norvegicus) (UniProt P08482); test: qHTS Assay for Antagonists of Acetylcholine Muscarinic M1 Receptor: Measurement of IP-One Response (AID 944); also: nearly all actives have a fitted effect of over 75% in size
Muscarinic acetylcholine receptor M1 (Rattus norvegicus), sequence (P08482 whole entry, looked up): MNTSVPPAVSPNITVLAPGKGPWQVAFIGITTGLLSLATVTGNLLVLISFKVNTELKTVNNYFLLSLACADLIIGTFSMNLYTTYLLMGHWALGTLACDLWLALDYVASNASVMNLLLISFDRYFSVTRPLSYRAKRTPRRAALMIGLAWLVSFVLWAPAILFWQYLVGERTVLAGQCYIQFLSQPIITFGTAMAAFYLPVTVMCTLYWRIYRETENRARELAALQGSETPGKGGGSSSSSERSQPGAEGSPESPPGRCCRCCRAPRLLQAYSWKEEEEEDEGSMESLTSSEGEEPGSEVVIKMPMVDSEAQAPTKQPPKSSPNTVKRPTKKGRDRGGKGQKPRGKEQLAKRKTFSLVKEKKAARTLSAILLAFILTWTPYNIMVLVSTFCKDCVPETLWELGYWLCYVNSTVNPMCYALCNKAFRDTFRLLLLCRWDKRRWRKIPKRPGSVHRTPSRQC
Method in brief: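 Antagonism was measured as loss of carbachol-driven (EC80) IP1 accumulation in CHO cells carrying rat M1, using a homogeneous IP-One TR-FRET kit read at 620 and 665 nm.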

[11] = target: Pyruvate kinase PKM (Homo sapiens) (UniProt P14618); test: qHTS Assay for Activators of Human Muscle Pyruvate Kinase (AID 954; active = well fitted curve in the direction sought with a large enough effect, not every such curve was filed as active;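 also: 0% = uninhibited enzyme and -100% = no enzyme or full thiadiazolimine inhibition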)
Pyruvate kinase PKM (Homo sapiens), sequence (P14618 whole entry, looked up): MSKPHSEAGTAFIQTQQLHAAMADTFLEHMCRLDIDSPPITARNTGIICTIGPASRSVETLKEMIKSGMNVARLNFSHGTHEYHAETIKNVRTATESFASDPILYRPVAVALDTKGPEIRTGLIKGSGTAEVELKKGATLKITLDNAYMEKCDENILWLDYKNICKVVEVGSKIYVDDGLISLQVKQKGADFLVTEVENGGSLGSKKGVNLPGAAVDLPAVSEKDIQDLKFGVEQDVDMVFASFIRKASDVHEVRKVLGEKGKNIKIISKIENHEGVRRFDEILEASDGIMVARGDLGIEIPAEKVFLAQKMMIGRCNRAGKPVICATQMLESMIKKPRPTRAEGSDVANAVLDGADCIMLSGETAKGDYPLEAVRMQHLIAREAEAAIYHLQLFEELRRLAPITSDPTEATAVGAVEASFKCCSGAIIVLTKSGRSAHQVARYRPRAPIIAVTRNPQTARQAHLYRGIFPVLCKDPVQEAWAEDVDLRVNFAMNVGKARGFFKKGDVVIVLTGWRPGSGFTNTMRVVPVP
Method in brief: (§1)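 PKM2, human, >95% pure, 0.1 nM; PEP 0.5 mM (Km), ADP 0.1 mM; 50 mM imidazole pH 7.2, 50 mM KCl, 0.01% Tween 20, 0.05% BSA; 1 h RT; luciferase luminescence readout.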

[12] = target: Alpha-galactosidase (Coffea arabica) (UniProt Q42656); test: Counterscreen for Glucocerebrosidase Inhibitors: qHTS Assay for Coffee Bean alpha-Galactosidase at pH 4.5 (AID 957);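 also: plate controls were enzyme alone for no effect and no enzyme for full effect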
Alpha-galactosidase (Coffea arabica), sequence (Q42656 whole entry, looked up): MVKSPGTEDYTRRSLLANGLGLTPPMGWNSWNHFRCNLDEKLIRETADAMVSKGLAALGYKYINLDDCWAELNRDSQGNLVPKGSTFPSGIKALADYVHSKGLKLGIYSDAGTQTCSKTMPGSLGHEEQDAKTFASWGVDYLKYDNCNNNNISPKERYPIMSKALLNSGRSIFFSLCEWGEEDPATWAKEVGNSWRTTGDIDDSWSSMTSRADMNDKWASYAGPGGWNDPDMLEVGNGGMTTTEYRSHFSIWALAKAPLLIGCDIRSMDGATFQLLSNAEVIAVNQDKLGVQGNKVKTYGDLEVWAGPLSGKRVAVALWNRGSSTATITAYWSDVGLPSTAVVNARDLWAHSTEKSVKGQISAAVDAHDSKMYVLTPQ
Method in brief: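 Quantitative HTS of compounds (0.7 nM to 77 uM) against coffee bean alpha-galactosidase at pH 4.5, measuring 4-methylumbelliferone fluorescence released from 80 uM substrate.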

[13] = target: Alpha-galactosidase A (Homo sapiens) (UniProt P06280); test: Counterscreen for Glucocerebrosidase Inhibitors: qHTS Assay for Human alpha-Galactosidase at pH 4.5 (AID 992); also: 0% is about no effect
Method in brief: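 Fluorogenic 4-MU alpha-D-galactoside (80 uM) hydrolysis, 2 nM enzyme, pH 4.5 citrate buffer + 0.005% Tween-20; 20 min RT; NaOH/glycine pH 10 stop; Ex365/Em440. Compounds titrated 0.7 nM–77 uM; Hill-equation AC50.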

[14] = target: alpha-glucosidase (Oryza sativa, rice) (UniProt Q653V4); test: Counterscreen for Glucocerebrosidase Inhibitors: qHTS Assay for Rice alpha-Glucosidase at pH 5.0 (AID 997);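 also: 0% = full activity with enzyme and -100% = basal without enzyme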
Method in brief: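 Endpoint fluorogenic assay at pH 5.0: compounds (0.7 nM to 77 uM) titrated against 4 nM rice enzyme and 400 uM 4-MU-alpha-glucoside for 20 min at room temperature; NaOH/glycine stop, read ex 365/em 440 nm, Hill-fitted AC50.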

[15] = target: Alpha-galactosidase (Coffea arabica) (UniProt Q42656); test: Counterscreen for Glucocerebrosidase Inhibitors: qHTS Assay for Coffee Bean alpha-Galactosidase at pH 5.9 (AID 998);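 also: plate controls were uninhibited enzyme for no effect and no-enzyme basal signal for full effect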
Method in brief: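 Enzyme 2 nM + cpd (0.7 nM–77 uM titration) + 4-MU-alpha-Gal 80 uM, pH 5.9 citrate/Tween-20, RT 20 min, NaOH/glycine stop pH 10, fluor 365/440. Normalized to no-enzyme and full-activity controls; Hill-fit AC50.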

[16] = qHTS Assay for Identification of Small Molecule Agonists for Hypoxia Response Element Signaling Pathway (AID 914; active = well fitted activation curve with a large enough effect in the signal ratio, with a control signal flat, not every such curve was filed as active; the % refers to the signal ratio; also: % of control where 0% means no effect); conditions: ME-180 (cervical carcinoma) HRE-bla reporter, beta-lactamase ratio, CoCl2, 17 h; activation: active compounds read high
Method in brief: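 HRE-bla ME-180 assay for agonist-like enhancement of an EC50 CoCl2 stimulus: 17 h at 37 degrees Celsius, CCF4 for 2.5 h, ratiometric 460/530 nm signal converted to %Activity and fitted to AC50.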

[17] = target: Glucocorticoid receptor (Homo sapiens) (UniProt P04150); test: GR-EFC Redistribution (AID 451; calls by dose curve; also: potency is read from the fitted curve at half-maximal effect); conditions: CHO-K1 GR-EFC translocation, beta-gal luminescence, 2 h
Method in brief: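 CHO-K1 cells expressing nuclear EA and GR-ED fragments of b-gal; compounds titrated up to 46 uM final, 2 h at 37 C. GR nuclear translocation read as complemented b-gal luminescence after 1 h RT detection.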

[18] = target: 3',5'-cyclic-AMP phosphodiesterase 4B (Homo sapiens) (UniProt Q07343); test: qHTS Assay for Inhibitors of PDE-IV (AID 607; active = well fitted activation curve with a large enough effect in the main read-out, with a control signal flat, not every such curve was filed as active; also: % of control where 0% means no effect)
3',5'-cyclic-AMP phosphodiesterase 4B (Homo sapiens), sequence (Q07343 whole entry, looked up): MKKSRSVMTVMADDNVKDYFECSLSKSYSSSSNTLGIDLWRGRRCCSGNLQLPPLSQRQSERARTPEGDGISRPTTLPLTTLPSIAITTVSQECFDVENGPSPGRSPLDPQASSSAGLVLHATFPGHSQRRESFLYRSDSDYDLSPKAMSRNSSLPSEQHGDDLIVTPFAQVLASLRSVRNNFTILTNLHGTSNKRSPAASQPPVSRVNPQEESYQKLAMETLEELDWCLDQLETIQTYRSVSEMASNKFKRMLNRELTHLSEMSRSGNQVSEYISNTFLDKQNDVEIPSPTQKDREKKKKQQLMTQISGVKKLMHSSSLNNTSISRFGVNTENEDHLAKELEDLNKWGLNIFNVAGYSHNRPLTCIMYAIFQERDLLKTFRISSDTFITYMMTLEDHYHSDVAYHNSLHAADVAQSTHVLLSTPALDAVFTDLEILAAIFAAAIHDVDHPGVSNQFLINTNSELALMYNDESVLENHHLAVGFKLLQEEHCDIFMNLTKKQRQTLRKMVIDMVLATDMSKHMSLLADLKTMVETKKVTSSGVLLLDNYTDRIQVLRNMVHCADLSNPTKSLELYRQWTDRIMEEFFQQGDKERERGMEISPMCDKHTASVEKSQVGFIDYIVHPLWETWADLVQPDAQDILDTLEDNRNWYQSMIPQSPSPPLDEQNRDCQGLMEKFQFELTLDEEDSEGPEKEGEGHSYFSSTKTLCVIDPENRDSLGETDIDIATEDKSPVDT
Method in brief: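 The readout is membrane depolarisation from a cAMP-sensing CNG channel, detected with a potential dye at ex 535/em 590. Cells were HEK293-derived (endogenous PDE-IV) at 1000 cells/well, titrated up to 22.9 uM final.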

[19] = target: Cytochrome P450 3A4 (Homo sapiens) (UniProt P08684); test: qHTS Assay for Inhibitors and Substrates of Cytochrome P450 3A4 (AID 884); also: nearly all actives have a fitted effect of over 50% in size; also: potency is read from the fitted curve at half-maximal effect
Method in brief: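 Luminescent readout of luciferin produced by CYP3A4 (20 nM) dealkylation of Luciferin-PPXE, 25 uM (its KM). NADPH-driven reaction ran 60 min at RT after 10 min compound preincubation; data scaled to 57 uM ketoconazole as 100% inhibition.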

[20] = target: Ubiquitin carboxyl-terminal hydrolase 1 (Homo sapiens) (UniProt O94782); test: Inhibitors of USP1/UAF1: Pilot qHTS (AID 504865); also: potency is read from the fitted curve at half-maximal effect; nearly all actives have a fitted effect of over 35% in size
Method in brief: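 USP1/UAF1 complex at 1 nM preincubated 15 min at room temperature with compound, then Ub-Rho substrate added at 150 nM final. Fluorescence (480/540 nm) read kinetically in 50 mM HEPES pH 7.8, 0.5 mM EDTA, 1 mM TCEP, 0.1 mg/ml BSA, 0.01% Tween-20.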

[21] = target: Cytochrome P450 2C9 (Homo sapiens) (UniProt P11712); test: qHTS Assay for Inhibitors and Substrates of Cytochrome P450 2C9 (AID 883); also: % is scaled to controls: 0 for no effect and ±100 for the full control effect; nearly all actives have a fitted effect of over 60% in size
Method in brief: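 10nM CYP2C9 + 100uM Luciferin-H (=KM), 25mM KPO4; cpd 10 min 37C; NADPH regen, 60 min 37C; stop/detect with P450 Glo-Buffer 20 min; luminescence. Norm. to 57uM sulphaphenazole as full inhibition.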

[22] = target: Cytochrome P450 2C19 (Homo sapiens) (UniProt P33261); test: qHTS Assay for Inhibitors and Substrates of Cytochrome P450 2C19 (AID 899); also: % is scaled to controls: 0 for no effect and ±100 for the full control effect; nearly all actives have a fitted effect of over 60% in size
Method in brief: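 Luminescent read-out of luciferin formed from Luciferin-H EGE (10uM, equal to KM). Enzyme 5nM in 50mM KPO4; compound added, 10 min at 37C, then NADPH regenerating system for 60 min at 37C. Full inhibition defined by 57uM ketoconazole.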

[23] = target: Muscarinic acetylcholine receptor M1 (Rattus norvegicus) (UniProt P08482); test: qHTS Assay for Antagonists of Acetylcholine Muscarinic M1 Receptor: Kinetic Measurement of Intracellular Calcium Response (AID 943);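 also: Fluo-4 calcium signal as peak divided by basal fluorescence over 4 min; nearly all actives have a fitted effect of over 75% in size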
Method in brief: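 Quantitative HTS in CHO-M1 (rat receptor) cells: 10 min compound exposure ahead of 100 nM carbachol, Fluo-4 fluorescence followed 4 min, value expressed as peak-to-basal ratio.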

[24] = target: Pyruvate kinase PKM (Homo sapiens) (UniProt P14618); test: qHTS Assay for Inhibitors of Human Muscle Pyruvate Kinase (AID 958)
Method in brief: as §1

CN1C(=O)CN=C(c2ccc(Cl)cc2)c2cc(Cl)ccc21
inactive: activity change, negative = inhibition [1] 10.4% | outcome [2] | Potency [3] > 20.6 µM

Ic1ccccc1CN[C@@H]1C2CCN(CC2)[C@H]1C(c1ccccc1)c1ccccc1
active: Potency [4] 12.6 µM | Potency [9] 0.0631 µM
inactive: activity change, negative = inhibition [5] -6.46% [at 38 µM] | Potency [3] > 46 µM | outcome [6] | Potency [7] | Potency [8] | Potency [10] | outcome [11] | outcome [12] | outcome [13] | outcome [14] | outcome [15]

CCCCCCn1c(O)c(C=NC2CCN(Cc3ccccc3)CC2)c(=O)[nH]c1=O
inactive: activity change, negative = inhibition [1] -7.92% | outcome [2] | Potency [3] > 20.6 µM

COc1ccc(OC)c([C@@H](O)[C@H](C)NC(C)(C)C)c1
inactive: activity change, negative = inhibition [1] 8.72% | outcome [2] | Potency [3] > 20.6 µM | activation [16] 0.127%

CCOC(C(=O)OCC(O)CN(CC)CC)(c1ccccc1)c1ccccc1 (stereo not given)
inactive: activity change, negative = inhibition [1] 4.62% | outcome [2] | Potency [3] > 20.6 µM

CCN(CC)CCCNC(=O)c1c(O)c2ccccc2n(Cc2ccccc2)c1=O
inactive: activity change, negative = inhibition [1] 27.1% | outcome [2] | Potency [3] > 20.6 µM

CCCCCC[C@H]1C(=O)O[C@H](C)[C@H](NC(=O)c2cccc(NC=O)c2O)C(=O)O[C@@H](C)[C@H]1OC(=O)CC(C)C
inactive: Potency [4] | activity change, negative = inhibition [5] -34.3% | Potency [3] > 20.6 µM | Potency [17] > 20.6 µM | outcome [6] | outcome [18] | Potency [8]
active: Potency [19] 5.01 µM | Potency [20] 28.2 µM

CC1=C2[C@@H]3OC(=O)[C@H](C)[C@H]3CC[C@@]2(C)C=CC1=O
active: Potency [4] 31.6 µM
inactive: Potency [3] > 46 µM | Potency [17] > 46 µM | outcome [6] | outcome [18] | Potency [21] | Potency [9] | Potency [22]

CCCCCCn1c(O)c(C=Nc2c(C)n(C)n(-c3ccccc3)c2=O)c(=O)[nH]c1=O
inactive: activity change, negative = inhibition [1] -18.8% | outcome [2] | Potency [3] > 20.6 µM

C[C@]12Cc3cn4c(nc3C=C1CC[C@H]1[C@@H]2CC[C@@]2(C)[C@H]1CC[C@@]2(O)C#N)nc1ccccc14
active: Potency [4] 15.8 µM
inactive: Potency [3] > 46 µM | Potency [17] > 46 µM | outcome [6] | outcome [18] | Potency [7] | Potency [19] | Potency [23] | outcome [12] | Potency [24] | outcome [13] | outcome [14] | outcome [15]

C=C[C@@H]1CN2CC[C@@H]1C[C@H]2[C@H](O)c1ccnc2ccccc12
inactive: Potency [4] | Potency [3] > 46 µM | Potency [17] > 46 µM | outcome [6] | outcome [18] | Potency [21] | Potency [22]
active: Potency [9] 3.98 µM
